Compounds with a hit are over-represented: about 4.3% of the library has one in this group of screens.
esBAF inh = inhibitors of esBAF chromatin remodeling in mouse ES cells | actives 2% (n = 350,000) | reporter increase, % at 12.5 µM | Bmi1-luciferase knock-in reporter, 24 h; 100% = twice the neutral-well signal; in the data active means activation above about 40%; inconclusive means no clear call, values can overlap the other calls;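 further: 0% = median of the plate's neutral control wells and 100% = double that signal; a rise in the Bmi1 reporter signal indicates esBAF inhibition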
SMARCA2 act = increases SMARCA2 function in MMTV reporter cells. activation, % at 9.1 µM. AID 652017. actives 1% (n = 370,000). MG213 cells, MMTV-luciferase reporter, dexamethasone, overnight; in the data active means activation above about 7.8%;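 further: 0% = vehicle wells and 100% = reference activator wells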
AF4-AF9 inh = inhibitors of human MLL-AF4/AF9 interaction; inhibition, % at 10 µM; AlphaScreen, biotin-AF4 peptide binding to FLAG-AF9; actives 0.47% (n = 350,000); P42568;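 active means every replicate reaching a set inhibition limit, whatever the replicate mean, cut at about 25% in these data; inconclusive means mean inhibition reaches that limit but some replicates miss it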;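 further: 0% = plate neutral control median and 100% = total signal loss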
Target sequence (P42568 whole entry, looked up): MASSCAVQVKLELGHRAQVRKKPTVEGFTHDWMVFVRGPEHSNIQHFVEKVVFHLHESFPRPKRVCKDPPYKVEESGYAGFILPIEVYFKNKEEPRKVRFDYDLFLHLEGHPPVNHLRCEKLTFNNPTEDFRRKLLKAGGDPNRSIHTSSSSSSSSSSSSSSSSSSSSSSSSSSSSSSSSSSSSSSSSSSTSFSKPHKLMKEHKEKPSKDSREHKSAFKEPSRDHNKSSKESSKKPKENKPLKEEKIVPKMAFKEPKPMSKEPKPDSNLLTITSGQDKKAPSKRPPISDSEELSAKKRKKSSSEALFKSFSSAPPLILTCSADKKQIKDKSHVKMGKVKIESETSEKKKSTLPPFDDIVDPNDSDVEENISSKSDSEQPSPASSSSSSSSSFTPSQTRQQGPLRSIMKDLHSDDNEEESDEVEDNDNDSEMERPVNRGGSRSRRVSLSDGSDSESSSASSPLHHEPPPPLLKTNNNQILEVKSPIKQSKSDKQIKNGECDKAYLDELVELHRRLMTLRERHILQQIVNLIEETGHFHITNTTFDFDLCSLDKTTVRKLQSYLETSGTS
FGF22 binding = binders of recombinant human FGF22 by thermal shift; activity (Tm shift, normalised), % at 9.99 µM; SYPRO orange fluorescence; percent of sucrose octasulfate shift, DMSO zero; Q9HCT0; actives 1.5% (n = 340,000);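 active means mean Tm shift, scaled 0 neutral to 100 positive control, at about 1.3% or above, every replicate too, limit read from the data; inconclusive means no clear call, values can overlap the other calls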
Wnt bcat act = activates Wnt/beta-catenin signaling in a reporter cell assay. activator, plate reader. activation, % at 9.35 µM. actives 1.2% (n = 300,000); in the data active means activation above about 30%, passing the limit was not always enough; inconclusive means no clear call, values can overlap the other calls;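 further: 0% = neutral control wells and 100% = positive control wells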
MITF TRPM1 HTS = activators of MITF-driven TRPM1 promoter activity in SK-MEL-5 cells | activation, % at 12.5 µM | SK-MEL-5 TRPM1-promoter luciferase, 24 h; % of positive control, neutral wells = 0 | actives 0.75% (n = 300,000) | AID 588334;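 active means mean activation of at least 80% with every replicate also reaching 80%; inconclusive means mean reaches 80% but some replicate falls short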;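 further: 0% = neutral control wells and 100% = parthenolide positive control wells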
SMARCA2 act conf = confirmation of SMARCA2 (BRM) function activators. shares compounds with SMARCA2 act. MG213 cells, MMTV-luciferase with dexamethasone, luminescence, overnight; MG213 cells expressing E1A, Rb sequestered; DMSO wells 0%, reference activator 100%. activation, % at 9.1 µM. actives 30% (n = 3,500). AID 652260;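 active means activation above its plate's cutoff, the mean activation of tested wells plus 3 SD, cut at about 7.9% in these data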
GAL4-VP16 Luc = counter-screen for SMARCA2 activators: GAL4-VP16 luciferase reporter activation; shares compounds with SMARCA2 act; HEK293 GAL4-VP16 pG5luc reporter, luciferase luminescence; scaled: DMSO wells 0%, SAHA wells 100%; activation, % at 9.1 µM; actives 41% (n = 3,500); AID 686939;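 active means activation above the solvent-only control well mean plus 3 SD, averaged across control plates, cut at about 5.2% in these data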
The depositor's hits bear a star; ? = inconclusive; . = no result shown.

SMILES	esBAF inh	SMARCA2 act	AF4-AF9 inh	FGF22 binding	Wnt bcat act	MITF TRPM1 HTS	SMARCA2 act conf	GAL4-VP16 Luc
COc1ccc(Cc2c(-c3ccc(F)cc3)nc3ccc(C)cn23)c(C)c1	.	9.6*	0	0	0	.	2	6.4*
COCC(=O)Nc1ccc2c(c1)C(=O)N(C)C[C@@H](OC)[C@@H](C)CN(Cc1ccncc1)[C@@H](C)CO2	-4	.	-3	0	.	.	.	.
C[C@@H]1CCCCO[C@H](CN(C)C(=O)Cc2ccccc2)[C@@H](C)CN([C@@H](C)CO)C(=O)c2cc(NS(=O)(=O)c3ccc(Cl)cc3)ccc2O1	-2	.	-7	0	.	.	.	.
CN(CCc1ccccn1)C(=O)c1cccnc1Oc1ccccc1	-5	12*	0	0	-1	-9	-1	2
O=C(Nc1ccc2c(c1)OCCO2)NC12CC3CC(CC(C3)C1)C2	36	20*	.	.	.	.	12*	11*
Cc1ccc(NCCC(=O)c2cccc([N+](=O)[O-])c2)c(C)c1	?	8.6*	.	.	.	37	7	3
Cc1cc(C)n(-c2ccc(F)cc2)c(=O)c1C(=O)O	.	-1	.	.	-5	-6	.	.
Cc1ccc(OCc2nc(C#N)c(NCc3ccco3)o2)cc1	-3	-1	.	.	6	.	.	.
CC(Oc1ccc(Br)cc1)C(=O)O/N=C(\N)c1ccncc1 (stereo not drawn)	3	12*	-1	0	-1	0	-4	0
CC(=O)Nc1ccc2c(c1)C(=O)N(C)[C@@H]1CC[C@@H](CC(=O)NCc3ccc4c(c3)OCO4)O[C@H]1CO2	-3	.	.	0	.	.	.	.
c1ccc2c(c1)Cc1cc3ccccc3nc1-2	11	8.8*	3	0	44*	62	13*	10*
Cc1ccccc1Nc1nnc(SCc2cc([N+](=O)[O-])cc3c2OCOC3)s1	.	.	-10	0	-2	0	.	.
COc1cccc(NC(=O)CC(C)=O)c1	0	-1	-3	0	-1	3	.	.
CC1(C)NC(=O)N(CC(=O)OCc2cc(=O)n3cc(Br)ccc3n2)C1=O	.	-1	0	42	-1	4	.	.
CCC(C)c1ccc(NC(=O)c2cccnc2)cc1 (stereo not drawn)	50*	9.8*	.	.	.	89*	8.2*	12*
O=C(NCCCN1CCOCC1)c1cc(-c2ccccc2)on1	11	-4	1	0	16	3	.	.
COc1cc(/C=N/NS(=O)(=O)c2ccc(C)cc2)ccc1OCc1ccc(C(=O)O)cc1	.	9.4*	.	.	-18	-70	19*	14*
COC(=O)c1c(C)[nH]c(C(=O)/C=C/c2ccccc2F)c1C	-16	15*	-1	0	-1	?	9.1*	9.7*
CCOc1ccc(NC(=O)c2nccnc2CO)cc1	-1	9.8*	.	.	.	53	4	9.8*
CC(=O)NNc1ncnc2c1cnn2-c1ccc(C)c(C)c1	.	0	0	0	0	42	.	.
COc1ccc(-n2c(SCC(=O)Nc3ccc(S(=O)(=O)Nc4nccs4)cc3)nnc2-c2cccs2)cc1	.	-5	.	.	.	.	.	.
CCC(=O)N1C[C@H](C)[C@@H](OC)CN(C)C(=O)c2cc(NS(=O)(=O)CC)ccc2OC[C@@H]1C	3	.	-1	0	.	.	.	.
Fc1ccccc1CSc1ncn[nH]1	5	9.0*	.	.	6	.	-2	-1
c1ccc2c(NCCCN3CCOCC3)c3ccccc3nc2c1	.	15*	0	0	8	.	28*	1

Source: PubChem
